# Experimental data as given in PubChem BioAssay (Tox21).
# Where “and” joins values, the source holds several entries; their conditions need not be identical. Identical values can stand only once. Results filed as inconclusive are left out. Where a call stands in place of a potency, no number is given. The source holds several records for some structures; these can differ, active in one and inactive in another. Calls of active or inactive are those of the source. Unless noted, the call rests on the fitted dose curve; in most records, active means well fitted curve in the direction sought with a large enough effect in the repeat runs; inconclusive means weak or mixed curves; inactive means no such curve, though single readings can be large; an effect the other way counts as inactive or inconclusive.
# Experiments:
# [1] = A CellTox Green Cytotoxicity Assay to monitor cytotoxicity in HepG2 cells - 32 hour (AID 1224883); further: nearly all actives have a fitted effect of over 50% in size; further: potency means the concentration at half of the fitted maximal effect
# Method in brief: (§1)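 Real-time, homogeneous cytotoxicity readout: dead-cell DNA staining by CellTox Green in HepG2 monolayers, fluorescence measured at timed intervals up to 40 h of continuous compound exposure.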
# [2] = A CellTox Green Cytotoxicity Assay to monitor cytotoxicity in HEK293 cells - 8 hour (AID 1224884); further: nearly all actives have a fitted effect of over 35% in size; further: potency means the concentration at half of the fitted maximal effect
# Method in brief: (§2)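 Cytotoxicity was tracked continuously in HEK293 cells by a DNA-binding dye excluded from viable cells. Compounds were transferred in DMSO 5 h after seeding; fluorescence was recorded at intervals up to 40 h.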
# [3] = qHTS RealTime-Glo MT Cell Viability Assay in HepG2 cells - 16 hour (AID 1224885); further: nearly all actives have a fitted effect of over 50% in size; further: potency means the concentration at half of the fitted maximal effect
# Method in brief: (§3)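 Cells + NanoLuc/prosubstrate dispensed (600 cells/well) → 5 h at 37 C/5% CO2 → compounds in DMSO transferred → 40 h incubation at 37 C, luminescence read at 0, 8, 16, 24, 32, 40 h.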
# [4] = A CellTox Green Cytotoxicity Assay to monitor cytotoxicity in HEK293 cells - 16 hour (AID 1224888); further: nearly all actives have a fitted effect of over 35% in size; further: potency means the concentration at half of the fitted maximal effect
# Method in brief: as §2
# [5] = A CellTox Green Cytotoxicity Assay to monitor cytotoxicity in HepG2 cells - 8 hour (AID 1224890); further: nearly all actives have a fitted effect of over 45% in size; further: potency means the concentration at half of the fitted maximal effect
# Method in brief: as §1
# [6] = qHTS assay to identify small molecule antagonists of the estrogen receptor alpha (ER-alpha) signaling pathway using the BG1 cell line in the presence of 0.1 nM 17-beta-estradiol - cell viability counter screen (AID 1259241); further: nearly all actives have a fitted effect of over 40% in size; further: potency means the concentration at half of the fitted maximal effect
# Method in brief: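 Cytotoxicity counter-screen: live-cell protease activity measured by fluorescence (30 min reagent step) in the same wells. Cells were VM7Luc4E2 with endogenous ER-alpha and ERE-driven luciferase, treated 22 hr at 37C alongside 0.1 nM 17beta-estradiol final.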
# [7] = molecular target: Estrogen receptor (Homo sapiens) (UniProt P03372); assay: qHTS assay to identify small molecule antagonists of the estrogen receptor alpha (ER-alpha) signaling pathway using the BG1 cell line in the presence of 0.1 nM 17-beta-estradiol (AID 1259244); further: nearly all actives have a fitted effect of over 50% in size; further: potency means the concentration at half of the fitted maximal effect
# Chain of Estrogen receptor (Homo sapiens) (P03372 whole entry, looked up): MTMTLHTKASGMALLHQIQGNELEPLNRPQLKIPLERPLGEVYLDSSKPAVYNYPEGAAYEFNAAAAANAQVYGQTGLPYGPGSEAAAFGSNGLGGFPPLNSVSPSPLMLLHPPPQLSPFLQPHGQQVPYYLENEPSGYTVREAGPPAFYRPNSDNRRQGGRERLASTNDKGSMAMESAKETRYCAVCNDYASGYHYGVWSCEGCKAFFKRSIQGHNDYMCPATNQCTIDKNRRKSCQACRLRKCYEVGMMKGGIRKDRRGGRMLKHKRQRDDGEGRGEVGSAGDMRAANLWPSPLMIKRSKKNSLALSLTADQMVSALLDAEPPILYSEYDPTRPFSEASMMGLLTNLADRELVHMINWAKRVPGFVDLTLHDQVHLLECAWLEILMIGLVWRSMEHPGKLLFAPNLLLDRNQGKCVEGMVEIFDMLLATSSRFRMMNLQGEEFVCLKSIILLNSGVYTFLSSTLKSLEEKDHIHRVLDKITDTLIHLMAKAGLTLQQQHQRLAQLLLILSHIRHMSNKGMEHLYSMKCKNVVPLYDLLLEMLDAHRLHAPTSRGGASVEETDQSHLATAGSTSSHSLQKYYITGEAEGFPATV
# Method in brief: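 After 5 days in hormone-depleted medium (charcoal-stripped serum, no phenol red), VM7Luc4E2 cells were seeded, incubated 24 h, then co-treated with compound and 0.1 nM (final) estradiol for 22 h before luminescence detection.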
# [8] = qHTS assay to identify small molecule HDAC inhibitors - cell viability counter screen (AID 1259365); further: series mostly up to about 92 µM; nearly all actives have a fitted effect of over 50% in size
# Method in brief: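 CellTiter-Glo luminescence (30 min, room temperature) reported viability after a 2 h compound exposure at 37 C. Cells: wild-type HCT-116, 1,500 per well, seeded the night before.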
# [9] = qHTS assay to identify small molecule agonists of the sonic hedgehog signaling (Shh) pathway - cell viability counter screen (AID 1259366); further: nearly all actives have a fitted effect of over 50% in size; further: potency means the concentration at half of the fitted maximal effect
# Method in brief: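 Cytotoxicity counter screen: CellTiter-Fluor reagent added after 23 h compound exposure, then 1 h at 37C and fluorescence read. Cells were 3T3 Gli1-Luc, seeded 2,000 per well and dosed 4 h post-plating.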
# [10] = qHTS assay to identify small molecule antagonists of the sonic hedgehog signaling (Shh) pathway - cell viability counter screen (AID 1259367); further: nearly all actives have a fitted effect of over 55% in size; further: potency means the concentration at half of the fitted maximal effect
# Method in brief: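 Cells: 3T3 Gli1-Luc, 2,000/well, 4 hr pre-incubation. Compounds in DMSO, then conditioned medium. Incubation 24 hr, 37C, 5% CO2. CellTiter-Fluor at 23 hr, 1 hr, fluorescence.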
# [11] = qHTS assay to identify small molecule antagonists of the sonic hedgehog signaling (Shh) pathway (AID 1259369; calls by dose curve; further: nearly all actives have a fitted effect of over 45% in size; further: potency means the concentration at half of the fitted maximal effect)
# Method in brief: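 Inhibition of Shh signalling is measured as reduced Gli1-response-element firefly luciferase output in an NIH/3T3-derived stable reporter clone stimulated with conditioned medium for 24hr.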
# [12] = qHTS RealTime-Glo MT Cell Viability Assay in HepG2 cells - 0 hour (AID 1224889); further: nearly all actives have a fitted effect of over 50% in size
# Method in brief: as §3
# [13] = qHTS assay to identify small molecule HDAC inhibitors (AID 1259364); further: nearly all actives have a fitted effect of over 45% in size; further: potency means the concentration at half of the fitted maximal effect; on activity change, negative = inhibition: top concentration of the series differs between compounds
# Method in brief: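 Homogeneous cell-based luminescent assay of endogenous class I/II HDAC activity; HCT-116 cells, 2 h compound exposure, 30 min HDAC-Glo development at RT.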
# [14] = qHTS assay to identify small molecule agonists of the sonic hedgehog signaling (Shh) pathway (AID 1259368; calls by dose curve;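 further: NIH/3T3-derived 3T3Gli1-Luc cells carrying a stable Gli1-driven firefly luciferase reporter; series mostly up to about 92 µM; nearly all actives have a fitted effect of over 15% in size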)
# Method in brief: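 Steps: seed 3T3 Gli1-Luc cells, incubate 4 hr at 37 C, pin-transfer compounds in DMSO alongside a positive control, incubate 24 hr, add luciferase detection reagent, wait 30 min at room temperature, read luminescence.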
# [15] = molecular target: Estrogen receptor beta (Homo sapiens) (UniProt Q92731); assay: qHTS assay to identify small molecule agonists of the estrogen receptor beta (ER-beta) signaling pathway (AID 1259377; active means well fitted activation curve with a large enough effect in the signal ratio in the repeat runs, not every such curve was filed as active; the % refers to the signal ratio)
# Chain of Estrogen receptor beta (Homo sapiens) (Q92731 whole entry, looked up): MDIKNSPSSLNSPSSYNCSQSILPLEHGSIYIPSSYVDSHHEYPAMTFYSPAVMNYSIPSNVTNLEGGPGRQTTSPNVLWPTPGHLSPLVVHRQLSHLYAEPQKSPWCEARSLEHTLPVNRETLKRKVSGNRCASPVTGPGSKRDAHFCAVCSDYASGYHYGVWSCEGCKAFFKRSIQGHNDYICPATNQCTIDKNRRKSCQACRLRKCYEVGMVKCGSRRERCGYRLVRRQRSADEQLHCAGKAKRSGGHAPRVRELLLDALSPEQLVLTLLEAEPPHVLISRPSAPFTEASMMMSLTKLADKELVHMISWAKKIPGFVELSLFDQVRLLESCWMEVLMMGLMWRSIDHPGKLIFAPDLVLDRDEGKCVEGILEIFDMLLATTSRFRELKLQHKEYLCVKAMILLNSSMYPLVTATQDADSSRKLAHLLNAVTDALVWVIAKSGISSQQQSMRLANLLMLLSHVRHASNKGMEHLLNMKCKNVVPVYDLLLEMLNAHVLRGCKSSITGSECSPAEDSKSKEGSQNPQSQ
# Method in brief: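 Ratiometric beta-lactamase FRET read-out came after 2 h substrate loading at room temperature. It followed 16 h compound treatment at 37C of GripTite HEK293T cells carrying a UAS-bla reporter, plated in 2% charcoal-stripped FBS medium.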
# [16] = qHTS RealTime-Glo MT Cell Viability Assay in HEK293 cells - 24 hour (AID 1224886)
# Method in brief: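 Tox21 10K qHTS, HEK293, 600 cells/well, RealTime-Glo reagent co-dispensed with cells; 5 h preincubation, compound by pintool, 37 C, luminescence at 0–40 h.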
# [17] = qHTS assay to identify small molecule antagonists of the androgen receptor (AR) signaling pathway using the MDA cell line in the presence of 0.5 nM R1881 - cell viability counter screen (AID 1259242); further: nearly all actives have a fitted effect of over 45% in size; further: potency means the concentration at half of the fitted maximal effect
# Method in brief: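 Cytotoxicity toward MDA-kb2 cells is measured by CellTiter-Fluor live-cell protease fluorescence after 16 hr compound exposure at 37C in the presence of 0.5 nM R1881 stimulator.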
# [18] = qHTS assay to identify small molecule phospholipidosis (PLD) inducers (AID 1259344; active means well fitted curve in the direction sought with a large enough effect; an effect the other way counts as inactive or inconclusive)
# Method in brief: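 Phospholipidosis is scored by imaging LipidTOX-stained pits in HepG2 cells exposed to compound for 24 h at 37 C; pit counts and integrated intensities per well and per cell serve as outputs.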
# [19] = qHTS RealTime-Glo MT Cell Viability Assay in HEK293 cells - 8 hour (AID 1224887)
# Method in brief: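 Nonlytic bioluminescent viability monitoring. HEK293 at 600 cells/well with reagent; 5 h settle; compound transfer by pintool; plates held at 37 C and read at set time points.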
smiles,measurement,setting,value
O=C(Cl)c1ccc(Cl)cc1,Potency,[1],inactive
same,Potency,[2],inactive
same,Potency,[3],inactive
same,Potency,[4],inactive
same,Potency,[5],inactive
same,Potency,[6],inactive
same,Potency,[7],inactive
same,Potency,[8],inactive
same,Potency,[9],inactive
same,Potency,[10],inactive
same,Potency,[11],inactive
COC(=O)N(C(=O)N1COC2(C(=O)OC)Cc3cc(Cl)ccc3C2=N1)c1ccc(OC(F)(F)F)cc1 (stereo not given),Potency,[1],inactive
same,Potency,[2],inactive
same,Potency,[3],inactive
same,Potency,[4],inactive
same,Potency,[12],inactive
same,Potency,[5],inactive
same,Potency,[6],inactive
same,Potency,[7],inactive
same,Potency,[13],inactive
same,Potency,[8],inactive
same,Potency,[9],inactive
same,Potency,[10],inactive
same,Potency,[14],inactive
same,Potency,[15],inactive
CCCCCCCCCCCCCCCC[N+](C)(C)C,Potency,[1],21.1 µM (active) and 19 µM (active)
same,Potency,[2],21.1 µM (active) and 49 µM (active)
same,Potency,[3],inactive and 54.9 µM (active) and 23.9 µM (active)
same,Potency,[16],9.42 µM (active) and 21.9 µM (active) and 9.52 µM (active)
same,Potency,[4],23.7 µM (active) and 49 µM (active) and 19 µM (active)
same,Potency,[12],inactive
same,Potency,[5],54.9 µM (active) and 21.3 µM (active)
same,Potency,[17],38.6 µM (active)
same,Potency,[18],inactive
same,Potency,[9],54.5 µM (active) and inactive
same,Potency,[10],61.1 µM (active) and inactive
same,Potency,[14],inactive
same,Potency,[11],3.72 µM (active) and 969 nM (active) and 298 nM (active)
COc1ccc(/C(=C/C(=O)N2CCOCC2)c2ccc(Cl)cc2)cc1OC,Potency,[1],inactive
same,Potency,[2],inactive
same,Potency,[3],inactive
same,Potency,[4],inactive
same,Potency,[5],inactive
same,Potency,[6],inactive
same,Potency,[13],inactive
same,Potency,[9],inactive
same,Potency,[14],inactive
same,Potency,[15],inactive
CCN(CC)C(=S)[S-].CCN(CC)C(=S)[S-].[Zn+2],Potency,[1],9.69 µM (active)
same,Potency,[2],inactive
same,Potency,[3],13.7 µM (active)
same,Potency,[16],4.86 µM (active)
same,Potency,[4],inactive
same,Potency,[12],inactive
same,Potency,[5],inactive
same,Potency,[6],1.92 µM (active)
same,Potency,[17],inactive
same,Potency,[7],1.08 µM (active)
same,Potency,[13],34.1 µM (active)
same,Potency,[8],inactive
same,Potency,[9],1.21 µM (active)
same,Potency,[14],inactive
same,Potency,[11],0.481 µM (active)
O=[N+]([O-])c1ccc(Oc2ccc(C(F)(F)F)cc2[N+](=O)[O-])cc1,Potency,[1],inactive
same,Potency,[2],inactive
same,Potency,[16],15.5 µM (active)
same,Potency,[19],19.5 µM (active)
same,Potency,[4],inactive
same,Potency,[12],inactive
same,Potency,[5],inactive
same,Potency,[6],inactive
same,Potency,[17],inactive
same,Potency,[7],inactive
same,Potency,[13],inactive
same,Potency,[8],inactive
same,Potency,[9],inactive
same,Potency,[10],inactive
same,Potency,[14],inactive
same,Potency,[11],61.1 µM (active)
same,Potency,[15],inactive
CN(C)C(=S)[S-].CN(C)C(=S)[S-].[Cu+2],Potency,[1],2.99 µM (active)
same,cytotoxicity increase,[2],-12.4% [at 15.8 µM] (inactive)
same,Potency,[3],3.77 µM (active)
same,Potency,[16],1.34 µM (active)
same,Potency,[4],2.38 µM (active)
same,"activity change, negative = inhibition",[13],-15% [at 19 µM] (inactive)
same,Potency,[9],2.64 µM (active)
same,Potency,[10],3.33 µM (active)
same,activity change,[14],"-10.5% [at 18.9 µM, stronger effect = higher value] (inactive)"
same,Potency,[11],1.49 µM (active)
